Screens (PubChem)
12-LOX inh: ALOX12 (human) lipoxygenase inhibition; purified 12hLO, xylenol orange hydroperoxide absorbance; Potency, µM (top dose mostly 108 µM), inactives show at the highest dose activity change, negative = inhibition, most hits filed as inhibitors; 580,000 tested, 1.1% active; further: potency means the concentration at half of the fitted maximal effect; on the % scale 0 is the no-effect control and ±100 the full control effect
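Purified human 12hLO at 150 nM in 25 mM Hepes, 0.01% Triton X-100, pH 7.0, preincubated 15 min at room temperature with compound. Reaction started with 40 uM arachidonic acid, 30 min at room temperature. Hydroperoxide measured by Fe-xylenol orange, 573/405 nm absorbance ratio.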
Pol iota inh: inhibitors of human DNA polymerase iota; Pol iota fluorescent replication assay, 10 min; Potency, µM (highest dose often 115 µM), for inactives: top-dose activity, negative = inhibition, actives largely listed as inhibitors; 390,000 tested, 1% active; further: potency means the concentration at half of the fitted maximal effect
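Fluorescent replication assay read twice, at 0 min and 10 min after adding 50 nM (final) substrate. Enzyme (10 nM) and compounds were first incubated 15 min at room temperature; enzyme-free buffer wells were negative controls.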
Pol beta inh: DNA polymerase beta (human) inhibition. P06746. Pol beta primer extension/strand displacement, fluorescence kinetic. Potency, µM (top dose mostly 114 µM), inactives show top-dose activity change, negative = inhibition, usual class: inhibitors. 340,000 tested, 1.3% active; further: potency means the concentration at half of the fitted maximal effect; on the % scale 0 is the no-effect control and ±100 the full control effect
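Preincubation: enzyme (10 nM) with compound, 15 min, RT. Reaction: substrate added to 50 nM final. Reads: 0 and 10 min. Analysis: normalized, Hill fit.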
Pol eta inh: blocks human DNA polymerase eta activity. 390,000 tested, 1.2% active. Potency, µM (top dose mostly 114 µM), inactives show at the top dose activity change, negative = inhibition, usual class: inhibitors. Q9Y253. recombinant Pol eta, fluorescent DNA replication assay; further: potency means the concentration at half of the fitted maximal effect; on the % scale 0 is the no-effect control and ±100 the full control effect
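Pol eta (10 nM) was preincubated with compounds for 15 min at room temperature, after which fluorescent replication substrate (50 nM final) was added to start the reaction. Fluorescence was read kinetically at 0 and 10 min.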
POLK inh: DNA polymerase kappa (human) inhibition | Potency, µM (doses to about 107 µM), for inactives: at the highest dose activity, negative = inhibition, hits mostly inhibitors | 400,000 tested, 0.53% active | Q9UBT6 | purified Pol kappa, fluorescent DNA synthesis assay, 10 min; further: potency means the concentration at half of the fitted maximal effect; on the % scale 0 is the no-effect control and ±100 the full control effect
Target sequence (Q9UBT6 whole entry, looked up): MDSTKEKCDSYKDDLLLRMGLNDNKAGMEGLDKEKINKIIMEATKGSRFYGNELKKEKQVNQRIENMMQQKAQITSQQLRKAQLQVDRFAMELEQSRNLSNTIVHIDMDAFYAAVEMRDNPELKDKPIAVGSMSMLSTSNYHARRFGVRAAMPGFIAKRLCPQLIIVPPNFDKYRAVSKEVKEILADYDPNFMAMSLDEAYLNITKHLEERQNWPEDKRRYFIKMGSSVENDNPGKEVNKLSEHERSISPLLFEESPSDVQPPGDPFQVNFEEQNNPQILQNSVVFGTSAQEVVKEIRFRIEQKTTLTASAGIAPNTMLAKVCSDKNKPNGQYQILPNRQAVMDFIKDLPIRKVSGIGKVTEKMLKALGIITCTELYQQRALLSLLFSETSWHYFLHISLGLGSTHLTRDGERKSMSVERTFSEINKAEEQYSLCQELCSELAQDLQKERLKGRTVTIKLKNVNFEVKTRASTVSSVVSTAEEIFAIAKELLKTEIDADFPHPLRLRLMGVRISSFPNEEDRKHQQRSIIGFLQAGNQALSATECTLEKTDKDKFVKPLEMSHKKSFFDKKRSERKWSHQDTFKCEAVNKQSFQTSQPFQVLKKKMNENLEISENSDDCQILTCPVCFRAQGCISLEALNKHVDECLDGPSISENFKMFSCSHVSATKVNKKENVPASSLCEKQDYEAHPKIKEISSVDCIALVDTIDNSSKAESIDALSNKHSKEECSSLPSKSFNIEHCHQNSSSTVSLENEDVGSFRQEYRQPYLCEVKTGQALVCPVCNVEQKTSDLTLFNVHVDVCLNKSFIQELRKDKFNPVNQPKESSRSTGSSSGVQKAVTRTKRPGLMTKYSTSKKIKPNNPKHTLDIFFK
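Kinetic fluorescence readout at 0 and 10 min followed reaction start with substrate at 50 nM final. Beforehand, enzyme (10 nM Pol kappa) stood 15 min with compound at room temperature; buffer-only wells were negative controls.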
PI5P4K alpha inh: inhibitors of human PI5P4K alpha; PI5P4Kalpha enzyme, ADP-Glo luminescence, 60 min; stronger effect = lower value; max response, %; P48426; 330,000 tested, 1.2% active; active means max response of -50% or lower; inconclusive means between -30% and -50%; inactive means -30% or higher; further: value at the top dose of about 77 µM; on the % scale 0 is the no-effect control and ±100 the full control effect
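Reactions run in 0.038 M HEPES pH 7.4, 0.28 mM EGTA, 0.1% CHAPS and 5% DMSO, with PI5P4Kalpha, substrate, compound and 5 microM ATP final, one hour at room temperature. Readout is ADP-Glo luminescence.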
An asterisk follows results filed as active; ? = inconclusive; / = no result given; [ ] = remark or other dose. An excerpt weighted towards active compounds, which were near 2.9% of everything screened. Unless noted, the call rests on the fitted dose curve; in most records, active means well fitted inhibition curve with a large enough effect; inconclusive means small, poorly fitted or top-dose-only effect, or another doubt; inactive means no such curve, though single readings can be large or run the other way.

SMILES | 12-LOX inh | Pol iota inh | Pol beta inh | Pol eta inh | POLK inh | PI5P4K alpha inh
COC(=O)CC1c2cc(OC)c(OC)cc2CCN1Cc1noc(C(C)(C)C)n1 (centres undefined) | -6% | / | / | / | / | /
COc1ccc(CCNC(=O)Nc2cccc(CN3CCOC3=O)c2)cc1OC | -17% | / | / | / | / | /
C/C(=C\C(=O)c1ccc(Br)cc1)NCc1ccc2c(c1)OCO2 | 20% | 3% | 25% | 3% | 0% | 1
Oc1ccc(/C=N/N2CCN(C3c4ccccc4-c4ccccc43)CC2)cc1O | 18µM* | 48% | 5% | -20% | -13% | -30
NC(N)=NN=C(/C=C/c1ccc([N+](=O)[O-])o1)/C=C/c1ccc([N+](=O)[O-])o1 | -19%[22.9 µM] | / | / | / | -3%[19.4 µM] | /
COc1ccc2c(C)c(CC(=O)O)c(=O)oc2c1OC | 5% | / | / | / | / | /
Cc1cccc(OCCCC(=O)Nc2ccc(S(N)(=O)=O)cc2)c1 | 7% | 105% | ? | -13% | -3% | 1
O=C(Nc1ccc(N2CCN(CCOc3ccc(Cl)cc3)CC2)c(C(=O)O)c1)c1ccc(F)cc1 | 45µM* | 0% | -1% | / | -10%[60.1 µM] | /
N#Cc1ccc2c(c1)C[C@]1(c3ccsc3)Oc3c(c(=O)oc4ccc(F)cc34)C2O1 | / | / | 11µM* | / | / | /
CCc1ccc(N2CC(C(=O)OCc3csc(CC(=O)Nc4ccccc4C)n3)CC2=O)cc1 (centres undefined) | 102% | -12% | / | -15% | -20% | -11
Cc1ccc(C(=O)c2sc(Nc3cccc(Cl)c3C)nc2N)cc1 | 28µM* | / | / | / | / | /
Cc1ccc2oc(=O)c(S(=O)(=O)c3ccc(F)c(C)c3)cc2c1 | 3% | / | / | / | / | /
COc1ccc(CNC(=O)c2ccc3c(c2)N(C(=O)c2ccc(F)cc2)CC3)cc1OC | 20% | / | / | / | / | /
O=C(CCc1nc2ccccc2c(=O)[nH]1)Nc1nc(-c2cccs2)cs1 | / | 33% | / | -15% | 2% | -5
CCN1CCCC1CNC(=O)C(C)C (centres undefined) | -16% | / | / | / | / | /
COc1ccc(-c2n[nH]c(=S)n2-c2cc(OC)ccc2OC)cc1 | ? | 43% | -7% | -14% | -3% | ?
CC1(C)CC(=O)C(C(C2=C(O)CC(C)(C)CC2=O)c2ccc(Br)s2)C(=O)C1 (centres undefined) | 16µM* | ? | -1% | -3% | -3% | -80*
CCCCC[C@H](O)/C=C/[C@H]1C=CC(=O)[C@@H]1C/C=C\CCCC(=O)O | 4%[12.5 µM] | / | 3.2µM* | / | 2%[19.4 µM] | /
CC1CCC(C)[S+]1c1cc(O)ccc1O (centres undefined) | 10µM* | / | / | / | / | /
Cc1cc(Cl)ccc1NC(=S)NCCc1ccc(Cl)cc1 | 22µM* | -10% | -8% | -12% | -10% | 5
O=C1Nc2ccc(-c3ccc4c(c3)OCO4)cc2C(=O)N2CCN(C(=O)c3cccs3)C[C@@H]12 | -10% | / | / | / | / | /
O=C(Cn1cnc2c(oc3ccccc32)c1=O)NCc1ccccc1 | -1% | -1% | 25µM* | 5% | 3% | 3
O=C(Nc1cccnc1)c1cc(-c2ccccn2)nc2ccccc12 | 22% | / | / | / | / | /
Nc1nc(NCc2ccc(Cl)cc2)nc(NCCO)c1[N+](=O)[O-] | 11% | 47% | 22% | 5% | -9% | -57*
OCCc1nc2ccccc2[nH]1 | 18% | / | / | / | / | /
SMILES | 12-LOX inh | Pol iota inh | Pol beta inh | Pol eta inh | POLK inh | PI5P4K alpha inh
O=C(Nc1nc2c(s1)CCCCC2)C1CC(=O)N(C2CC2)C1 (centres undefined) | 10% | / | / | / | / | /
CSc1ccccc1C(=O)N(C)C1CCCN(CCCc2ccccc2)C1 (centres undefined) | -10% | / | / | / | / | /
Cc1ccccc1C(=O)Nc1ccc2nc(N3CCN(C4CCCCC4)CC3)cc(C(=O)O)c2c1 | 6.3µM* | / | / | / | / | /
COc1ccc([C@@H]2CC=C(C(=O)O)[C@H](c3ccc(C(C)(C)C)cc3)N2S(=O)(=O)c2ccc(C)cc2)cc1OC | -13% | -12% | / | -5% | -20% | -3
CN(CC(=O)Nc1cccc(F)c1)C(=O)c1ccc(COc2ccccc2)cc1 | -24% | 79µM* | / | -16% | 1% | 4
CCn1c(-c2cc(-c3cc(OC)ccc3OC)nc3ccccc23)n[nH]c1=S | 20µM* | -23% | -6% | -9% | -6% | /
CCCSc1nnc(NC(=O)CSc2nc3[nH]c(=O)cc(O)c3s2)s1 | ? | 35µM* | / | 56µM* | -29% | -72*
O=C(N/N=C/c1ccc(OCc2ccccc2)cc1)c1ccc(CSCc2ccccc2)cc1 | -20% | / | / | / | / | /
O=C1CCc2cc(S(=O)(=O)NC3CCCCC3)cc3c2N1CC3 | -30% | 50µM* | / | ? | -1% | -7
COc1ccccc1Nc1nc(-c2ccc3c(c2)CC(C)N3S(C)(=O)=O)cs1 (centres undefined) | 40µM* | / | / | / | / | /
COCCNc1cc(-c2ccccc2C)ncn1 | ? | / | / | / | 32µM* | /
CCc1nnc(NS(=O)(=O)c2ccc(NC(=O)/C=C/c3ccccc3Cl)cc2)s1 | ? | 25% | ? | -5% | -4% | -16
Cc1ccccc1Cn1c(CN(C)Cc2ccccc2)nc2c1c(=O)n(C)c(=O)n2C | 19% | / | / | / | / | /
Cc1ccc(CNC(=O)c2cc3c(s2)-c2c(C)cccc2OC3)cc1 | 2% | ? | 14µM* | -19% | -41% | /
COc1ccc(COCC(O)COc2ccccc2-c2nc3ccccc3s2)cc1 (centres undefined) | -17% | / | / | / | / | /
N#Cc1ccccc1Cn1c(=O)n(Cc2ccc(C(=O)NCc3ccco3)cc2)c(=O)c2sccc21 | 13% | -6% | ? | -15% | -26% | -11
CC(CCc1ccccc1)NC(=O)Cn1ncc2c3ccccc3n(Cc3cccc(Cl)c3)c2c1=O (centres undefined) | ? | ? | 18µM* | ? | -24% | /
CN(Cc1ccccc1Br)C(=O)Cn1c(Cl)nc2c1c(=O)n(C)c(=O)n2C | 23% | / | / | / | / | /
COc1ccc(CNC(=O)COC(=O)c2cc(-c3ccco3)nc3ccccc23)cc1 | / | / | 7.1µM* | / | / | /
Cc1csc(Nc2ccc3c(n2)CN(Cc2ccccc2C)C(=O)CO3)n1 | 33%[176 µM] | / | / | / | / | /
CC(C)NC(=S)N/N=C/C1=CCC2CC1C2(C)C (centres undefined) | 35µM* | 23% | 5% | -13% | -7% | 10
COc1ccccc1Oc1nc2c(c(=O)n(Cc3ccccc3F)c(=O)n2C)n1C | 177%[57.4 µM] | -1% | 18µM* | -10% | 9% | 2
CCCOc1ccccc1/C=C1/C(=O)ON=C1C | 40µM* | 28% | 10% | -4% | -7% | -17
Cc1ccccc1N(C)C1CN([S+](=O)([O-])c2cccc(C(F)(F)F)c2)C1 | 3%[6.33 µM] | / | / | / | / | /
CC(=O)Nc1ccccc1-c1c(C)nn2c1N(CCCc1ccccc1)CCC2 | 16µM* | / | / | / | / | /
C=CCOc1ccccc1C1C2=C(CC(C)(C)CC2=O)OC2=C1C(=O)CC(C)(C)C2 | 4% | / | / | / | / | /
COc1ccc(NC(=O)c2cc3c(s2)-c2c(C)cccc2OC3)cc1Cl | -70% | -2% | 11µM* | ? | -29% | /
